Source: PubChem
Rows were chosen to be rich in hits. Some 14% of all compounds tested hit in one or more screens of this group.
USP30 inh – inhibitors of human USP30 deubiquitinase; Ubiquitin carboxyl-terminal hydrolase 30 (Homo sapiens), Q70CQ3; 5.3% of 47,000 active; purified USP30, Ub-rhodamine cleavage fluorescence; inhibition, % at 25 µM
USP8 inh – inhibitors of human USP8 deubiquitinase; Ubiquitin carboxyl-terminal hydrolase 8 (Homo sapiens), P40818; purified USP8, Ub-rhodamine cleavage fluorescence, 30 min; inhibition, % at 20 µM; 4.2% of 47,000 active; AID 1645853, 2021
USP17 inh – inhibitors of human USP17 deubiquitinase; purified USP17, Ub-rhodamine cleavage fluorescence, 3 h; inhibition, % at 50 µM; 6.5% of 47,000 active
USP28 inh – inhibitors of human USP28 deubiquitinase | Ubiquitin carboxyl-terminal hydrolase 28 (Homo sapiens), Q96RU2 | purified USP28, Ub-rhodamine cleavage fluorescence, 30 min | inhibition, % at 25 µM | 3% of 47,000 active
Starred values were filed as active, the others as inactive; · = no result given. Cut-off read from the data, not from the text of the source: active = inhibition above about 30%; inactive = the rest.

SMILES | USP30 inh | USP8 inh | USP17 inh | USP28 inh
O=C(Nc1ccc2c(c1)OCO2)c1cnc(N2CCOCC2)nc1 | 0 | 81* | 40* | 17
CN(C)c1ccc(-c2noc(C(=O)NC3CC(C)(C)NC(C)(C)C3)n2)cc1 | 26 | 15 | 5 | 14
Cc1ccc(NC(=O)COC(=O)c2cccnc2Nc2cccc(C(F)(F)F)c2)c(C)c1 | 25 | 15 | 11 | 9
CCc1ccccc1NC(=O)Cn1c(C)nc2c(c1=O)CCN(Cc1ccccc1)C2 | -54 | 52* | 19 | -16
O=C(NCc1ccncc1)C1CCN(C(=O)c2ccc(Cl)cc2)CC1 | 10 | -59 | -4 | -15
Cc1cn2c(=O)cc(COC(=O)c3ccc(NC(=O)c4ccccc4)cc3)nc2s1 | -41 | 1 | 39* | -8
COc1ccc(-c2nc(CNS(=O)(=O)c3ccc(OC)c(C)c3)cs2)cc1 | 24 | 3 | 38* | 6
CCc1ccccc1NC(=O)Cn1c(=O)n(CC(=O)NCc2ccccc2Cl)c(=O)c2sccc21 | 15 | 38* | 26 | 7
O=C(c1ccc2c(c1)N(Cc1ccccc1F)C(=O)c1ccccc1S2(=O)=O)N1CCN(C(=O)c2ccco2)CC1 | 29 | 13 | 38* | 6
O=C(CN1CCc2[nH]c3c(F)c(Cl)ccc3c(=O)c2C1)NCc1ccc2c(c1)OCO2 | 32* | 0 | 46* | 7
C=C1C=C(CCC(=O)O)C(=O)OC1/C=C/C=C/C (stereo not given) | 80* | 98* | 101* | 99*
CC(Sc1nnc(-c2ccccc2F)n1Cc1ccccc1)C(=O)N1CCc2ccccc21 (stereo not given) | 42* | 17 | 24 | 18
O=S(=O)(Nc1ccc(Oc2ccccc2)cc1)c1ccccc1 | 64* | 34* | 70* | 60*
COCCCn1cnc2c(-c3ccccc3)cn(CC(=O)NCc3ccccc3)c2c1=O | -8 | 1 | 11 | -19
NS(=O)(=O)c1ccc(NS(=O)(=O)c2ccc(NC(=O)Nc3ccc(Cl)cc3)cc2)cc1 | 49* | 23 | 41* | 75*
N#Cc1c(-c2ccco2)cc(-c2ccccc2)n2c1nc1ccccc12 | -392 | -151 | -106 | -146
CC(C)COc1ccc(C(=O)N/C(=C/c2ccc3c(c2)OCO3)C(=O)O)cc1 | 37* | 30 | · | 23
Cc1cnn(CC(=O)N2CCC[C@@H]3NC(=O)c4ccccc4OCC/C=C/C[C@@H]32)c1 | 13 | 13 | 6 | -9
COc1ccnc2c1c(=O)n(CC(=O)NCC1CCCO1)c(=O)n2C (stereo not given) | -14 | 9 | 6 | -4
CCn1c(=O)[nH]c2ccc(Br)cc2c1=O | 15 | 0 | 6 | 3
CCN1CCN(c2ncc3c(=O)n(CCc4ccccc4)ccc3n2)CC1 | 39* | 16 | 26 | 11
O=C(NCc1cccnc1)c1cnn2c(C(F)(F)F)cc(-c3ccc(F)cc3)nc12 | 56* | -1 | 36* | -1
C=C(C)[C@@H]1CC[C@]2(C(=O)O)CC[C@]3(C)[C@H](CC[C@@H]4[C@@]5(C)CC[C@H](O)C(C)(C)[C@@H]5CC[C@]43C)[C@@H]12 | 15 | 19 | 31* | 10
O=C(COC(=O)c1ccc2c(=O)n3c(nc2c1)CCCCC3)NCC1CCCCC1 | 65* | 7 | 55* | 41*
Cc1ccc(CNC(=O)[C@H](C)NC(=O)N2CCn3c2nc2ccccc23)cc1 | 80* | -20 | 65* | 47*
SMILES | USP30 inh | USP8 inh | USP17 inh | USP28 inh
COc1ccc(-c2cc(C(=O)NC3CCCCCC3)[nH]n2)cc1S(=O)(=O)N(C)C | 3 | -17 | 51* | 0
O=C(Cn1c(CN2CCCCC2)nc2sc3c(c2c1=O)CCCC3)N1CCc2ccccc21 | -325 | -20 | 4 | -105
CCc1ccc(S(=O)(=O)Nc2ccc(-c3nnc(-c4ccccc4)o3)cc2)cc1 | 32* | 32* | 27 | 33*
COc1ccc([C@H]2Oc3cc(OC)cc(O)c3C(=O)[C@@H]2[C@@H]2C(=O)c3c(O)cc(O)cc3O[C@H]2c2ccc(OC)cc2)cc1 | 0 | 19 | 41* | 9
COc1cccc(NC(=O)Nc2ccc(CCc3nc4ccccc4[nH]3)cc2)c1 | 8 | -11 | 42* | 66*
Cc1nc(C2CCCCN2C(=O)c2n[nH]c3c2CCC3)nc2c1CCC(=O)N2CC(C)C (stereo not given) | -8 | -8 | -16 | -13
Cc1cc2c3c([nH]c2cc1S(=O)(=O)NCc1ccc2c(c1)OCO2)CCCC3=O | -39 | 0 | 0 | 31*
CCc1nn2c(S(=O)(=O)NC3CCCCC3)c(C)nc2s1 | 2 | -10 | 0 | -5
COc1ccc(CNC(=O)C2CCCN(S(=O)(=O)Cc3ccc(Cl)cc3)C2)cc1 (stereo not given) | 47* | 25 | 14 | 27
Cc1ccc(-n2ncc3c(=O)[nH]c(SCC(=O)NCc4ccco4)nc32)cc1C | -65 | 39* | -1 | -11
CCc1ccccc1NC(=O)COc1ccccc1-c1nnc(-c2ccccc2)o1 | 38* | 29 | 53* | 18
O=C(CSc1ccc2nnc(-c3ccccc3)n2n1)c1ccccc1 | -10 | 79* | 10 | 5
COc1ccccc1CNC(=O)C1c2ccccc2CC(=O)N1C(C)C (stereo not given) | -3 | 4 | 3 | -6
COc1cc(C(=O)NCC(c2ccccc2)c2c[nH]c3ccccc23)cc(OC)c1OC (stereo not given) | -5 | -16 | 0 | 11
O=C(CCCn1c(=O)c2sccc2n(CC(=O)NCCC2=CCCCC2)c1=O)NCc1ccc2c(c1)OCO2 | 20 | 4 | 50* | 32*
O=C(CN1CCOCC1)Nc1nc(-c2ccc3c(c2)CCN3C(=O)C2CC2)cs1 | -7 | -11 | 0 | -7
CNc1nc(C2CCNC2)nc2c1CCN(S(=O)(=O)c1cc(C)c(OC)cc1C)C2 (stereo not given) | -15 | 16 | -9 | 5
O=C1NC(=O)N2Cc3ccccc3CN(C(=O)c3ccc4ccccc4c3)CC12 (stereo not given) | 13 | 5 | 18 | 3
CCn1c(SCC(=O)Nc2ccc(C)c(Cl)c2)nnc1-c1ccc2c(c1)OCCO2 | 40* | 31* | 17 | 4
Cn1ncc2c(NCCc3cccs3)nc(N3CCN(CCO)CC3)nc21 | -1 | -4 | 6 | -1
CC1(C)Cc2c(c(-c3ccccc3)nc3sc4c(SCc5ccc(F)cc5)ncnc4c23)CO1 | 8 | -1 | 9 | 4
CC(=O)N1[C@@H]2CN(C(=O)c3cc(C)nc4onc(C)c34)[C@@H]3CCC[C@H]1[C@]3(C)C2 | 0 | 3 | -2 | 0
COc1ccc(OC)c(CC2(NC(=O)c3ccccc3)N=C3C=CC=CN3C2=O)c1 (stereo not given) | 30* | 27 | 22 | -2
COc1ccccc1S(=O)(=O)N1CCc2nc3ccccc3n2CC1 | 4 | -1 | -6 | -7
O[C@H]1[C@H](NCc2ccccc2)[C@@H](c2cccnc2)C[C@H]1O | -12 | -1 | -8 | -13
CCOCCn1ccc2c(OCC(=O)Nc3ccc4c(c3)OCCO4)cccc2c1=O | 84* | -1 | 66* | 44*
O=c1cc(CNc2ccc(Br)cc2)nc2nc(-c3ccccc3)[nH]n12 | 32* | 45* | 82* | 42*
